From PubChem BioAssay
The list is not random: actives were taken first. Their share in the collection is about 7.5%.
TSHR antag: Antagonists of the Thyroid Stimulating Hormone Receptor: HTS campaign; Thyrotropin receptor (Homo sapiens), P16473; TSHR-expressing cells, TSH-stimulated cAMP HTRF, 2 h; stronger effect = lower value; activity change, negative = inhibition, % at 11.5 µM; 330,000 tested, 0.2% active; AID 504810, 2011;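 active = activity change below a set negative limit, meaning inhibition stronger than a set level, cut at about -70% in these data; inconclusive = activity change between two set negative limits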
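Cell-based HTRF cAMP assay; TSHR cells + compound, TSH EC80 (4nM final), 2 h, 37 deg C. Lysis with anti-cAMP cryptate and cAMP-d2, 30 min RT, read 665/620 nm.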
RORg inh: qHTS for inhibitors of ROR gamma transcriptional activity. Nuclear receptor ROR-gamma (Mus musculus), P51450. Drosophila S2 Gal4-RORgamma UAS-luciferase reporter, 20 h. Potency, µM (top dose mostly 53.6 µM), without a hit: at the highest dose activity change, negative = inhibition, actives largely listed as inhibitors. 310,000 tested, 5.4% active. AID 2551, 2010; also: potency is read from the fitted curve at half-maximal effect; nearly all actives have a fitted effect of over 60% in size
Target sequence (P51450 whole entry, looked up, the tested form may be a part): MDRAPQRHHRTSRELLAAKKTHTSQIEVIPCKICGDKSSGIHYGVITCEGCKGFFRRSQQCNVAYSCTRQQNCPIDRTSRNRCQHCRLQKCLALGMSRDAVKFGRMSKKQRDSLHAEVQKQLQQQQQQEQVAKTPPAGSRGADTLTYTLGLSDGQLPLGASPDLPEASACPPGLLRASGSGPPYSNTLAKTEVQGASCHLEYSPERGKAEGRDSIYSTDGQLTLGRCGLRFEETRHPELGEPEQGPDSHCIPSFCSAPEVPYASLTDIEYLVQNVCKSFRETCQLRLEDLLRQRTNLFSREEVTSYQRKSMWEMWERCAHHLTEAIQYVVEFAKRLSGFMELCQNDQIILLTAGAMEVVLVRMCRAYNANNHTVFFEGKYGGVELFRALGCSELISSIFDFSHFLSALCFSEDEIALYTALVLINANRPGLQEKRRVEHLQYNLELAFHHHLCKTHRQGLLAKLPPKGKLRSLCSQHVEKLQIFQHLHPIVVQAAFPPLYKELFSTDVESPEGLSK
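Read-out: Photinus luciferase luminescence; inhibitors lower reporter signal. Insect Schneider cells with Gal4-ROR gamma fusion under metallothionein promoter, UAS reporter; 700 uM final copper sulfate induction, 20 hr, ambient temperature.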
ELG1 repair inh: qHTS screen for small molecules that inhibit ELG1-dependent DNA repair in human embryonic kidney (HEK293T) cells expressing luciferase-tagged ELG1; HEK293T ELG1-luciferase reporter, luminescence, 16 h; DNA damage induced by 5-fluorouridine; Potency, µM (top dose mostly 46.1 µM), for inactives: at the highest dose activity change, negative = inhibition, hits mostly inhibitors; 330,000 tested, 2.3% active; AID 504467, 2011; also: potency is read from the fitted curve at half-maximal effect; nearly all actives have a fitted effect of over 55% in size
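5-Fluorouridine DNA damage + compound/DMSO, 2,000 cells/well, 16 h, 37 °C/5% CO2. ONE-Glo, 30 min RT, luminescence. Readout = decrease in reporter signal.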
B2AR arrestin: qHTS assay of beta-arrestin-biased ligands of beta2-adrenergic receptor; beta-arrestin recruitment to beta2AR, cell-based reporter; 330,000 tested, 0.02% active; Potency, µM (top dose mostly 46.1 µM), without a hit: at the highest dose activation, most hits filed as activators;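 also: potency is read from the fitted curve at half-maximal effect; 0% = DMSO controls and full agonism = EC100 isoproterenol or metaproterenol; nearly all actives have a fitted effect of over 65% in size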
Gal4-VP16 FLuc: VP16 counterscreen qHTS for inhibitors of ROR gamma transcriptional activity; 310,000 tested, 3.5% active; Drosophila S2 Gal4-VP16 UAS-luciferase, luminescence, 20 h; Potency, µM (top dose mostly 53.6 µM), without a hit: top-dose activity, negative = inhibition, hits mostly inhibitors;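 also: Gal4-VP16 expression switched on by copper sulfate through the metallothionein promoter; potency is read from the fitted curve at half-maximal effect; nearly all actives have a fitted effect of over 50% in size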
Numbers without * were called inactive; ? = inconclusive; · = no result shown. Unless noted, calls follow the shape of the dose curve; as a rule, active = well fitted curve in the direction sought with a large enough effect; inconclusive = small, poorly fitted or top-dose-only effect, or another doubt; inactive = no such curve, though single readings can be large; an effect the other way counts as inactive or inconclusive. Unless noted, % is scaled to controls: 0 for no effect and ±100 for the full control effect.

SMILES	TSHR antag	RORg inh	ELG1 repair inh	B2AR arrestin	Gal4-VP16 FLuc
O=C(CSc1ccccc1C(=O)N1CCCCC1)NCC1CCCCC1	-8	2.5µM*	-5%	-1%	9%
COC(=O)[C@H]1C[C@H]2[C@@H]3CC[C@H]4C[C@@H](OC)CC[C@]4(C)[C@H]3CC[C@]2(C)[C@@]2(CCCO2)O1	10	·	-4%	0%	·
CCN1C(=O)c2cccc3c(S(=O)(=O)N(C(=O)c4ccncc4)c4ccc(OC)cc4)ccc1c23	-13	?	-11%	0%	7.9µM*
CCCn1c(=S)[nH]c2cc(C(=O)N3CCc4ccccc43)ccc2c1=O	-17	2.8µM*	-22%	0%	3.5µM*
CCOC(=O)CS(=O)(=O)c1nc(-c2ccccc2)cc(C(F)(F)F)n1	?	2.8µM*	?	0%	5µM*
COc1ccc(C2=NS(=O)(=O)N(C)C(C(=O)N3CCCCC3)=C2)cc1OC	-40	9%	11%	11%	-5%
CCC(CC)C(=O)Nc1nc(-c2ccc3c(c2)CCN3C(=O)C2CC2)c(C)s1	-13	-22%	21µM*	12%	-21%
CCN(c1ccccc1)S(=O)(=O)c1nnc(NC(=O)C(C)(C)C)s1	12	4%	7.3µM*	0%	-1%
COc1ccc(NC(=S)NCc2ccc3c(c2)cc(C)n3C)cc1	-7	4.5µM*	-10%	0%	11µM*
O=C(CCC(=O)N/N=C/c1cc(Cl)cc(Cl)c1O)NCc1ccccc1	-18	?	?	0%	?
COc1ccc(SC[C@H](Cc2ccccc2)N2CC[C@@H](C(C)(C)C)CCC2=O)cc1	12	·	8%	-2%	·
COc1cccc2c(SCC(=O)N/N=C/c3ccc(O)cc3O)cc(C)nc12	-10	?	-20%	0%	2%
COc1ccc(S(=O)(=O)NNC(=O)Nc2ccc(F)cc2F)c(OC)c1	-8	-8%	5%	-1%	-7%
O=C(NCC1CCN(c2ccc(S(=O)(=O)N3CCOCC3)cc2)CC1)Nc1ccccc1	-2	13%	15µM*	0%	-12%
Cc1cc(NC(=O)CSc2ccc(Cl)cc2)no1	6	32%	18%	-1%	-6%
S=c1[nH]c(-c2ccccc2)cs1	-7	7.1µM*	?	0%	?
CC(NC(=S)NCCc1ccccc1)C(c1cccs1)N1CCN(Cc2ccccc2)CC1 (stereo not given)	19	5µM*	?	0%	?
O=c1c2ccccc2[nH]c(=S)n1CCN1CCc2ccccc2C1	-6	11µM*	9%	0%	?
CCc1noc(C)c1C(=O)N1CCCSC1=Nc1ccccc1Cl	3	·	0%	4%	·
COCCc1ncc(CN2CCC(C(=O)Nc3cccc(-c4cscn4)c3)CC2)cn1	13	-10%	?	-1%	1%
C=C(C)C1COc2cc3oc(=O)ccc3cc2O1 (stereo not given)	·	17%	·	·	-6%
Cc1nc2ccc(NC(=O)CCS(=O)(=O)c3ccccc3)cc2s1	-19	-11%	?	-1%	?
CC(=O)c1c(C)[nH]c(C(=O)OCC(=O)N(Cc2ccccc2)C(C)(C)C)c1C	-4	·	12%	0%	·
COc1cccc(/C=N/NC(=S)Nc2cccc(C(=O)O)c2)c1O	-1	?	?	0%	-22%
O=C(Nc1ccc(N2CCN(C(=O)c3ccco3)CC2)c(Cl)c1)c1cccnc1	-9	39%	6.5µM*	0%	-5%
SMILES	TSHR antag	RORg inh	ELG1 repair inh	B2AR arrestin	Gal4-VP16 FLuc
CC(C)Cn1c(SCC(=O)N2CCc3ccccc3C2)nc(O)cc1=O	-9	·	4%	-1%	·
CCc1ccc2c(-c3cccc(Cl)c3)nc(=O)n(CC)c2n1	35	?	·	·	2%
Cc1ccc(COc2ccc(/C=N/O)cc2)cc1	-22	8.9µM*	?	0%	?
c1ccc(-c2n[nH]c3c2CCC3)cc1	19	13µM*	-1%	-2%	-21%
Cc1ccc(-c2noc(N=O)c2NO)cc1	-2	0.71µM*	?	8%	0.63µM*
C=C1CC[C@@H]2O[C@@]2(C)CC[C@H]2[C@H]1CC2(C)C	·	12%	·	·	-2%
CCOP(=O)(c1ccc(N(C)C)cc1)C(O)c1ccc(OC)cc1 (stereo not given)	4	10%	22%	0%	-8%
C=CCNC(=S)NN=C1CCCCCCC1	21	0.35µM*	-10%	?	4.5µM*
Cc1ccc(-n2c(-c3cccc(C)c3)n[nH]c2=S)cc1	-15	3.2µM*	-6%	0%	7.1µM*
CC1Cc2nc(SCC(=O)N3CCCc4ccccc43)n(C)c(=O)c2S1 (stereo not given)	-3	?	23µM*	1%	-21%
COc1ccc(CNc2cc(-c3cccnc3)ncn2)c(OC)c1	·	24%	·	·	-2%
Oc1ccccc1-c1cc(-c2ccc3c(c2)OCCO3)n[nH]1	-1	3.2µM*	?	0%	?
COC(=O)c1[nH]c2ccccc2c1NC(=O)CN1CCN(Cc2ccc3c(c2)OCO3)CC1	19	1%	4.6µM*	0%	-6%
COc1ccccc1C(=O)NC(=S)Nc1ccc(Cc2ccncc2)cc1	-17	?	-18%	-1%	-15%
CC[C@H](C)[C@H](NC(=O)[C@H](C)NC(=O)CNC(=O)[C@H](CCCCN)NC(=O)[C@H](CC(N)=O)NC(=O)[C@H](CO)NC(=O)CN)C(=O)N[C@H](C(=O)NCC(=O)N[C@@H](CC(C)C)C(=O)N[C@@H](CCSC)C(=O)O)[C@@H](C)CC	·	-6%	·	·	-3%
Cc1c(NC(=O)CSc2nc3ccccc3c(=O)n2C(C)C)c(=O)n(-c2ccccc2)n1C	-5	·	1%	0%	·
COC(=O)N1C(=O)[C@@](c2ccccc2)(C(C)C)N1C(=O)OC	18	10µM*	-17%	0%	1%
Fc1ccc(N2CCN(c3nc(CN4CCOCC4)nc4scc(-c5ccccc5)c34)CC2)cc1	-4	10µM*	?	0%	-20%
CC(=O)SC1CC(=O)N(c2ccc(C(C)(C)C)cc2)C1=O (stereo not given)	-2	7.1µM*	0%	0%	?
O=C1c2ccccc2C(=O)N1Cc1cnc(N2CCN(c3ccccc3)CC2)s1	0	-1%	?	0%	1%
Cc1cccc(NC(=S)NCc2ccccn2)c1	4	5µM*	9%	9%	?
CC(=O)Nc1sc(N/N=C/c2ccccc2)nc1-c1ccc(C)cc1	-8	-17%	?	-1%	3%
COc1ccc(NC(=O)Cn2c(=O)cnc3ccccc32)cc1S(=O)(=O)N1CCCCC1	-7	·	1%	0%	·
